In the library only some 7.3% were active in any assay of this set; here they are far more common.
FLuc counter – inhibits or activates purified firefly luciferase, miR-21 counter-screen; purified FLuc, Km substrates, luminescence inhibition; Potency, µM (series often up to 57.5 µM), for the others: top-dose activity change, negative = inhibition, usual class: inhibitors; P08659; 6.9% of 360,000 active;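 also: plate controls were vehicle for no effect and reference inhibitor for full effect; nearly all actives have a fitted effect of over 55% in size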
Target sequence (P08659 whole entry, looked up): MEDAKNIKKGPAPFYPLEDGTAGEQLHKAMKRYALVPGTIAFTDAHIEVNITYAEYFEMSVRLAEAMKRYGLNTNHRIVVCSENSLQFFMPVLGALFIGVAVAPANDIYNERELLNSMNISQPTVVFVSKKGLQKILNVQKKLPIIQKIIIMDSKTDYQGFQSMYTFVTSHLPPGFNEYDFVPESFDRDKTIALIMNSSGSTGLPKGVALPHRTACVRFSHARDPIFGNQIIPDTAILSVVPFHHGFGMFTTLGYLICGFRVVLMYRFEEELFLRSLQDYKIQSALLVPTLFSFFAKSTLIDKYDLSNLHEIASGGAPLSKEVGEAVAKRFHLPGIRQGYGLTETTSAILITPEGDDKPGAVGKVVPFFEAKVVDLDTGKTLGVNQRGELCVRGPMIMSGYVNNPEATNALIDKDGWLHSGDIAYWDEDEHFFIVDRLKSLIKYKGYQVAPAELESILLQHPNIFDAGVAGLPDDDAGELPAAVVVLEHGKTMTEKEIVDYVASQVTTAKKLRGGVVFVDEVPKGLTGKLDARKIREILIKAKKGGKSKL
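Purified P. pyralis luciferase (10nM final) with 10uM D-luciferin and 10uM ATP (Km levels) in 50mM Tris acetate pH 7.5, 10mM Mg acetate, 0.01% Tween-20, 0.05% BSA; qHTS 6-point titration, ~60 µM downward; luminescence read.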
KinaseGlo FLuc – blocks Kinase-Glo luciferase, a counter-screen artifact; AID 1379; Q27757; Kinase-Glo luciferase, ATP luminescence, 8 min; 0.28% of 200,000 active; Potency, µM (series often up to 38.3 µM), for inactives: at the top dose activity change, negative = inhibition, actives largely listed as inhibitors; also: % is scaled to controls: 0 for no effect and ±100 for the full control effect; nearly all actives have a fitted effect of over 60% in size
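Luminescence was the read-out, taken after 8-minute incubation at ambient temperature. Luciferase turned over luciferin with 10 uM ATP in imidazole pH 7.2 buffer containing KCl, MgCl2, Tween 20 and BSA.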
Rab9 promoter act – activates the Rab9 promoter | Huh7 Rab9 promoter-luciferase reporter, luminescence, 24 h | 2.8% of 320,000 active | AID 485297 | Potency, µM (top dose mostly 9.22 µM), for the others: top-dose activation, negative = inhibition, actives largely listed as activators; also: % of control where 0% means no effect; nearly all actives have a fitted effect of over 60% in size
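Cells were plated at 1500 per well in reduced-serum medium with 10% FBS and left 2 h. Compound in DMSO was then added for 24 h at 37 °C. Reporter signal was read by luminescence after 10 min with luciferase detection reagent.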
ELG1 genotoxic – induces genotoxicity in HEK293T cells with luciferase-tagged ELG1 | HEK293T ELG1-luciferase reporter, luminescence, 16 h | Potency, µM (top dose mostly 46 µM), inactives show at the top dose activity change, positive = activation, usual class: activators | 1.3% of 330,000 active | AID 504466; also: % of control where 0% means no effect; nearly all actives have a fitted effect of over 60% in size
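After overnight (16 hr) compound treatment at 37 °C, ELG1-luciferase HEK293T cells were lysed with ONE-Glo; luminescence quantified 30 min later at room temperature.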
SMN2 splice up – SMN2 splice variant enhancement. HEK293 SMN2-luciferase splicing reporter, luminescence, 30-36 h. Potency, µM (titrated, usually from 46.1 µM), for inactives: at the top dose activity change, positive = activation, actives largely listed as activators. AID 1458. 2.8% of 210,000 active; also: % of control where 0% means no effect; nearly all actives have a fitted effect of over 55% in size
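HEK293 cells carry an SMN2 minigene-luciferase reporter in which exon 7 inclusion puts luciferase in frame. Cells were seeded at 2000 cells/well, attached for 10-12 hours, then exposed to compounds for 30-36 hours at 37C before ONE-Glo luminescence.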
NPC1 promoter act – NPC1 promoter activation; AID 485313; Huh7 NPC1 promoter luciferase reporter, 24 h; Potency, µM (highest dose often 9.22 µM), inactives show top-dose activation, most hits filed as activators; 2.4% of 320,000 active; also: % of control where 0% means no effect; nearly all actives have a fitted effect of over 60% in size
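Stably transfected Huh7 (NPC1 promoter→luciferase), 1500 cells/well in Opti-MEM + 10% FBS, 2 h settle, then compound 24 h at 37 °C. Luminescence after 10 min with Amplite reagent.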
Starred values were filed as active, the others as inactive; ? = inconclusive; · = no result given. Calls follow the shape of the dose curve; as a rule, active = well fitted curve in the direction sought with a large enough effect; inconclusive = small, poorly fitted or top-dose-only effect, or another doubt; inactive = no such curve, though single readings can be large; an effect the other way counts as inactive or inconclusive. Potency is read from the fitted curve at half-maximal effect.

SMILES | FLuc counter | KinaseGlo FLuc | Rab9 promoter act | ELG1 genotoxic | SMN2 splice up | NPC1 promoter act
Cc1cc(N2CCCC2)c(F)cc1/C=C\[N+](=O)[O-] | -11% | -30% | -15% | 6% | · | -5%
CCOc1ccc(NC(=O)COc2coc(CN3CCc4ccccc4C3)cc2=O)cc1 | 1% | · | -7% | 1% | · | 4%
c1ccc(CNCCN2CCNCC2)nc1 | 2% | -2% | -2% | 1% | 12% | 20%
O=C(/C=C/c1ccc2c(c1)OCO2)c1cccnc1 | 15µM* | · | -1% | 1% | · | 2%
COC(=O)c1sccc1NC(=O)Nc1ccccc1F | 13µM* | 13µM* | -1% | 4% | · | 1%
COC(=O)c1cc(NC(=O)/C=C/c2ccc3c(c2)OCO3)cc(C(=O)OC)c1 | 0% | 2% | -2% | 4% | ? | -2%
CSc1nsc(SC)c1C(=O)NC(=O)Nc1cccnc1 | -1% | · | 0% | 1% | · | -3%
Cc1cc(C)cc(N(C(=O)c2csnn2)C(C(=O)NC2CCCCC2)c2cccnc2)c1 (stereo unspecified) | 0% | · | 0% | 0% | · | 0%
O=C(Nc1cnc2ccccc2c1)c1cccc(-n2cnnn2)c1 | 24µM* | -2% | 4.5µM* | 10% | ? | 4µM*
Cc1ccc(-c2csc3ncnc(N4CCc5ccccc5C4)c23)cc1 | -1% | 2% | 2% | -11% | -11% | 0%
CCc1ccc(C2=NN(C(=O)OC)C(O)(C(F)(F)F)C2)cc1 (stereo unspecified) | 2.7µM* | -11% | 0.63µM* | ? | -2% | 0.45µM*
CCC1(c2ccc(Cl)cc2)NC(=S)N(c2ccc(C)cc2)N1 (stereo unspecified) | 17µM* | 2% | 19% | ? | -55% | 7%
CCC1CCc2sc(C(=O)NCC(c3ccc(OC)cc3)N3CCOCC3)cc2C1 (stereo unspecified) | 1% | · | -7% | -8% | · | -6%
O=C(NCC1CCCO1)c1ccc(-c2ccccc2Cl)o1 (stereo unspecified) | 17µM* | · | 2.8µM* | ? | · | 3.5µM*
O=C(Nc1cccc(C(F)(F)F)c1)c1ccc(Cn2cc(Br)cn2)o1 | -4% | 2% | -1% | -3% | -44% | 22%
Cc1cc(S(=O)(=O)N2CCCCC2)ccc1OCC(=O)Nc1ccccc1 | -1% | · | 4% | -15% | · | -1%
Cc1ccc(NC(=O)C2CCCN(S(=O)(=O)c3c(C)noc3/C=C/N(C)C)C2)cc1F (stereo unspecified) | 0% | -1% | 3% | -1% | -18% | -1%
CCOC(=O)C(=Cc1ccc(-c2ccsc2C(=O)OC)o1)C(=O)OCC | 19µM* | -2% | 3% | -11% | -11% | -3%
COc1ccc(/C=N/NC(=O)c2cccc([N+](=O)[O-])c2)c2ccccc12 | -2% | · | 0% | 2% | · | -2%
CC(=O)Nc1sc(N/N=C/c2ccccc2F)nc1-c1ccc(C)cc1 | 7.6µM* | · | 10% | -2% | · | 1%
CCOC(=O)N1CCN(Cc2nc3ccc([N+](=O)[O-])cc3c(=O)n2-c2ccccc2F)CC1 | 0% | · | -8% | -1% | · | -8%
O=C(N/C(=C\c1ccc([N+](=O)[O-])cc1)C(=O)N1CCOCC1)c1ccco1 | -1% | · | 5% | -1% | · | 1%
CCc1ccc(NC(=O)C2CCCN2C(=O)NC2CCCCC2)cc1 (stereo unspecified) | 0% | · | 5% | -2% | · | 0%
O=C(O)c1ccccc1NS(=O)(=O)c1cccc(-n2sc3ccccc3c2=O)c1 | 11µM* | · | 0% | -8% | · | 1%
CN(C)C(=O)N1CCN(c2nc(-c3ccccc3)cs2)CC1 | 3µM* | · | 1.1µM* | ? | · | 2.2µM*
S=C(NCc1ccco1)Nc1ccc(Cl)cc1Cl | ? | -5% | 19% | 17% | -24% | 16%
CC(CCc1ccccc1)NC(=O)c1cccc(F)c1 (stereo unspecified) | -2% | · | 0% | 0% | · | -2%
COc1ccc(NC(=O)CCc2c(C)nn(-c3ccc(N4CCCCC4)nn3)c2C)cc1Cl | 2.1µM* | · | · | · | · | ·
COc1ccc(NC(=O)CSC2CCCCC2)cc1 | 12µM* | 2% | 3.5µM* | ? | 16% | 3.2µM*

Screening results deposited in PubChem BioAssay by National Center for Advancing Translational Sciences (NCATS).
